V-ATPase pH – alters yeast V-ATPase proton transport. S. cerevisiae, pHLuorin cytosolic pH fluorescence. response, % at 10 µM. 0.37% of 350,000 active. AID 504577; in the data active = response mostly above about 7.3%, no sharp cut-off; inactive = mostly below about 5.4%; note: actives read high
NALP1 yeast inh – blocks the NALP1 inflammasome reconstituted in yeast; S. cerevisiae NALP1/ASC/caspase-1 growth, X-gal OD620, 72 h; inhibition, % at 10 µM; 0.61% of 280,000 active; AID 2071; in the data active = inhibition mostly above about 24%, no sharp cut-off; inactive = mostly below about 32%
NALP3 yeast inh – inhibitors of NALP3 inflammasome in yeast; Yeast reconstituted NLRP3/ASC/caspase-1, beta-gal luminescence, 24 h; inhibition, % at 10 µM; 0.39% of 330,000 active;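 active = inhibition of 50% or more; inactive = inhibition below 50%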
Rce1 inhib – yeast Ras-converting enzyme inhibition | yeast membranes, quenched prenylated peptide cleavage fluorescence | calls only | 0.27% of 290,000 active;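 active = fall in fluorescence gain of 50% or more versus controls, with final raw signal at or below 3038400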
Target sequence (Q03530 whole entry, looked up): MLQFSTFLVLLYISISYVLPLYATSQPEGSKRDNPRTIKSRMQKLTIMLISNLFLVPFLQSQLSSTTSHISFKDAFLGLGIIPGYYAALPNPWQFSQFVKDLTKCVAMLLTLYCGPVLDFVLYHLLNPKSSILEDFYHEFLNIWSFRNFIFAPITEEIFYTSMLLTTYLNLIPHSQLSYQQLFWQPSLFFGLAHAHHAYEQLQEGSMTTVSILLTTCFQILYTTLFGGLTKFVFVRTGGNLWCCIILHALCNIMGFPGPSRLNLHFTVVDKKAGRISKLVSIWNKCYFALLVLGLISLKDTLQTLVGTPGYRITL
CR mimetic SO – lowers age-related superoxide in aged yeast cells; AID 2690; superoxide response (% of plate mean), % at 10 µM; S. cerevisiae aged cells, superoxide DHE fluorescence; stronger effect = lower value; 0.18% of 330,000 active;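 active = superoxide response under a set limit, about three screen SD below normal, cut at about 65% in these data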;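 note: yeast aged for seven days with compound at 30 °C before DHE staining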
PERK inhibitor – blocks human PERK kinase; 0.17% of 220,000 active; CHO PERK-DD fusion, SEAP luminescence translation reporter; inhibition, % at 5.6 µM; Q9NZJ5;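 active = inhibition above the mean inhibition of all tested compounds plus 3 SD, set separately per screening campaign, cut at about 2.9% in these data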;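 note: PERK kinase domain activated by AP20187 dimerizer at 100 nM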
V-ATPase pH SP – regulators of yeast V-ATPase proton transport; shares compounds with V-ATPase pH; S. cerevisiae pHLuorin cytosolic pH; response, % at 10 µM; 2% of 980 active; AID 602197; in the data active = response above about 24%
A number is an active result; n = inactive; x = not tested or not shown. This is a sample that favours compounds with a hit; in the whole collection about 1.6% have one here.

SMILES	V-ATPase pH	NALP1 yeast inh	NALP3 yeast inh	Rce1 inhib	CR mimetic SO	PERK inhibitor	V-ATPase pH SP
N#CCCN(Cc1cccnc1)S(=O)(=O)c1ccc(S(=O)(=O)NC2CCCCC2)cc1	8.6	n	n	n	n	n	n
CCSc1nnc(NC(=O)C2CCCN(C(=O)c3ccc(Cl)cc3)C2)s1 (stereo unspecified)	n	x	x	x	x	x	x
CN(C(=O)CSc1nc(N)c2c3c(sc2n1)CSC(C)(C)C3)c1ccccc1	9.8	n	n	n	n	n	n
O=C(NC1CCCCC1)Sc1ccc(Cl)cc1	8.0	n	n	n	n	n	n
COc1nn(-c2nc(-c3ccccc3)cc(C(F)(F)F)n2)cc1[N+](=O)[O-]	17	n	n	n	n	n	n
O=C(O)c1cc(NC(=O)c2ccccc2F)cc(NC(=O)c2ccccc2F)c1	n	n	n	x	n	x	x
C[C@@H]1CN([C@@H](C)CO)C(=O)c2cc(NC(=O)C3CCCCC3)ccc2O[C@@H](C)CCCCO[C@@H]1CN(C)Cc1ccncc1	n	x	x	x	x	x	x
O=C(NCC1CC1)C1(C(F)(F)F)CC(CCc2ccccc2)CCCO1 (stereo unspecified)	10.0	x	n	n	n	x	n
CC(=O)c1cccc(S(=O)(=O)N2CCN(c3ccccc3F)CC2)c1	12	n	n	n	n	n	n
CC(CNc1ccc(Cl)cc1)(CNc1ccc(Cl)cc1)[N+](=O)[O-]	8.8	x	x	x	x	x	n
Cc1cccc(NCCC(=O)c2ccc([N+](=O)[O-])cc2)c1C	96	n	n	n	n	n	n
Cn1c(COc2ccc(F)cc2)nc2ccccc21	n	n	n	n	n	x	x
O=c1cc(-c2ccc(Cl)cc2)oc(=O)[nH]1	n	n	n	n	n	n	x
Cc1ccc(-n2nc(C)c3c(C)onc3c2=O)cc1	n	n	n	n	n	n	x
CC(=O)OCC(=O)C1(O)CCC2C3CCC4C(OC(C)=O)C(=O)CCC4(C)C3C(=O)CC21C (stereo unspecified)	n	x	x	x	x	x	x
O=C(COc1ccc(Cl)cc1)N1CCN(S(=O)(=O)c2cc(F)ccc2F)CC1	n	x	x	x	x	x	x
CCCCCn1c2c(c(=N)c3ccccc31)CCC2	n	n	n	n	n	n	x
CNCc1cc(Cl)cc(OC)c1OC(C)C	7.7	n	x	n	x	n	n
CCn1cc(Br)c(C(=O)Nc2nccs2)n1	10	n	n	n	n	n	n
Cc1ccc(CNC2=NCCCCC2)n1C	11	n	n	n	n	n	n
Cc1onc(-c2ccccc2)c1C(=O)NC1CCC(C)CC1 (stereo unspecified)	n	x	n	x	n	x	x
COc1ccc(Cn2c(C3CCCCC3)nc3c(c(=O)c4ccccc4n3C)c2=O)cc1	x	n	n	n	n	n	x
COc1ccc(C(=O)NCCn2cc(SCC(=O)NCC3CCCO3)c3ccccc32)cc1OC (stereo unspecified)	8.1	n	n	n	n	x	n
O=C(Nc1ccc(N2CCOCC2)cc1Cl)C1CCN(C(=O)OCc2ccccc2)CC1	10	n	n	n	n	n	n
CCOC(=O)NCc1ccc2[nH]c(C)cc2c1	10.8	n	n	n	n	x	n

High-throughput results deposited in PubChem BioAssay by several laboratories.
